Screening results as filed in PubChem BioAssay.
ELG1 DNA repair: inhibitors of ELG1-dependent DNA repair in HEK293T cells; 2.3% of 330,000 active; AID 504467; Potency, µM (doses to about 46.1 µM), without a hit: at the highest dose activity change, negative = inhibition, hits mostly inhibitors; HEK293T ELG1-luciferase reporter, luminescence, 16 h; DNA damage induced by 5-fluorouridine; note: nearly all actives have a fitted effect of over 55% in size
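Step one: seed 2,000 cells per well. Step two: pin-transfer compound or DMSO alongside 5-fluorouridine. Step three: incubate 16 hr, 37 °C, 5% CO2. Step four: add ONE-Glo, wait 30 min, read luminescence.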
TDP1 cell CPT: DT40-hTDP1 cell growth loss with CPT; Potency, µM (top dose mostly 46.2 µM), for inactives: top-dose activity change, negative = growth inhibition, hits mostly inhibitors; chicken DT40 Tdp1-/-;hTDP1 cells + 20 nM CPT, ATP luminescence, 48 h; 12% of 420,000 active; note: nearly all actives have a fitted effect of over 55% in size
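Cell growth measured by CellTiter-Glo luminescence after a minimum 48 h, 37 C compound exposure with 20 nM CPT in Tdp1-knockout DT40 cells stably expressing hTDP1, seeded 400/well; qHTS titration format.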
VP16 counter: inhibits Gal4-VP16 luciferase reporter, ROR gamma counter-screen; AID 2546; Potency, µM (doses to about 53.6 µM), for the others: top-dose activity, negative = inhibition, most hits filed as inhibitors; 3.5% of 310,000 active; Drosophila S2 Gal4-VP16 UAS-luciferase, luminescence, 20 h;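 note: Gal4-VP16 expression switched on by copper sulfate through the metallothionein promoter; nearly all actives have a fitted effect of over 50% in size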
TDP1 cell noCPT: qHTS for Inhibitors of human tyrosyl-DNA phosphodiesterase 1 (TDP1): qHTS in cells in absence of CPT | DT40 Tdp1-/- hTDP1 cells, no CPT, ATP luminescence, 48 h | Potency, µM (titrated, usually from 46.2 µM), for inactives: at the highest dose activity change, negative = growth inhibition, actives largely listed as inhibitors | 15% of 420,000 active; note: nearly all actives have a fitted effect of over 55% in size
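Chicken DT40 Tdp1-/- cells complemented with human TDP1, screened without camptothecin (DMSO vehicle only), 400 cells/well. Compounds pin-transferred, cells incubated at 37 °C for at least 48 hr. Growth read as ATP-dependent luminescence (CellTiter-Glo, 30 min at RT).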
ALOX12 inh: ALOX12 (human) lipoxygenase inhibition | P18054 | purified 12hLO, xylenol orange hydroperoxide absorbance | Potency, µM (top dose mostly 108 µM), for inactives: at the highest dose activity change, negative = inhibition, hits mostly inhibitors | 1.1% of 580,000 active
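Purified human 12hLO at 150 nM in 25 mM Hepes, 0.01% Triton X-100, pH 7.0, preincubated 15 min at room temperature with compound. Reaction started with 40 uM arachidonic acid, 30 min at room temperature. Hydroperoxide measured by Fe-xylenol orange, 573/405 nm absorbance ratio.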
RORg inh: inhibitors of mouse ROR gamma transcriptional activity. P51450. Potency, µM (titrated, usually from 53.6 µM), for inactives: top-dose activity change, negative = inhibition, most hits filed as inhibitors. 5.4% of 310,000 active. Drosophila S2 Gal4-RORgamma UAS-luciferase reporter, 20 h; note: nearly all actives have a fitted effect of over 60% in size
Target sequence (P51450 whole entry, looked up, the tested form may be a part): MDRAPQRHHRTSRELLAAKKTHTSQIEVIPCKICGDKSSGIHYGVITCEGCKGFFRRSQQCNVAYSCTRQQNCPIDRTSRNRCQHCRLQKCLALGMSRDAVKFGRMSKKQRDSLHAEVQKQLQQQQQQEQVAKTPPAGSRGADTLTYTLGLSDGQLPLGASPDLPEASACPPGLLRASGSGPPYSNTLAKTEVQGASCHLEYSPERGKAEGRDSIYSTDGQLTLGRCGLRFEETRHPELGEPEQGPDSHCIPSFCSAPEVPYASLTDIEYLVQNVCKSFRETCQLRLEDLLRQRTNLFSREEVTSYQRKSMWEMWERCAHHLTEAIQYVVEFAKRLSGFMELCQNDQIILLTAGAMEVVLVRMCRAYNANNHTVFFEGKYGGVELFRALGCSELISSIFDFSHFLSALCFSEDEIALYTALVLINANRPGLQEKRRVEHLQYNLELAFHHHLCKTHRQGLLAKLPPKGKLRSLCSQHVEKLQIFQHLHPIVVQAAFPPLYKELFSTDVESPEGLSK
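Schneider cells (Drosophila), stable Gal4 DBD–ROR gamma + UAS-luc; 1 hr cmpd preincubation; Cu2+ induction 700 uM final; 20 hr ambient; luminescence.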
An asterisk follows results filed as active; i = inactive; ? = inconclusive; / = no result given; [ ] = dose if it differs, or a comment. Most compounds without a hit are left out; they make up all but 15% or so of the library. Calls come from the whole dose curve; as a rule, active = well fitted curve in the direction sought with a large enough effect; inconclusive = small, poorly fitted or top-dose-only effect, or another doubt; inactive = no such curve, though single readings can be large; an effect the other way counts as inactive or inconclusive. % is set by controls: 0 for no effect and ±100 for the full control effect; potency is the fitted concentration of half-maximal effect.

SMILES | ELG1 DNA repair | TDP1 cell CPT | VP16 counter | TDP1 cell noCPT | ALOX12 inh | RORg inh
COCCOC1CCOC2(CCN(C(=O)Nc3ccc(OC)cc3)CC2)C1 (stereo not drawn) | / | / | / | / | 26.8% | /
COc1cc2c(cc1OC)CN(Cc1ccc(C)cc1)CC2 | -13.1% | -15.9% | -13.5% | -28.4% | 10.0% | -10.0%
CCOc1ccc(-c2oc3ccccc3c(=O)c2O)cc1OCC | / | ? | / | ? | -20.1% | /
O=c1[nH]cnc2c1c(-c1ccccc1)cn2-c1ccc(Br)cc1 | -22.0% | ? | -23.3% | 16.4µM* | -7.6% | -4.3%
COc1ccccc1N1CCN(C(=O)c2ccc(CS(=O)(=O)c3ccccc3OC)o2)CC1 | ? | ? | -4.6% | ? | 0.0% | 8.8%
Cc1ccc(N(C)C(=O)C2CCCN(c3ncnc4c3nc3n4CCCCC3)C2)cc1C (stereo not drawn) | / | ? | / | 9.2µM* | -6.0% | /
C[C@H](NC(=O)c1nc[nH]c1C(=O)NC(c1ccccc1)c1ccccc1)C(=O)OC(C)(C)C | 0.0% | -96.1% | 4.47µM* | ? | -3.1% | 2.51µM*
COc1ccc(Nc2nnc(SCC(=O)N(CC(C)C)C3CCS(=O)(=O)C3)s2)cc1 (stereo not drawn) | / | ? | / | 18.4µM* | ? | /
CCc1cc(=O)oc2cc(OCc3nc(C)no3)ccc12 | / | / | / | / | -3.2% | /
COCCN(C(=O)COC(=O)/C=C/c1ccc(Cl)c(Cl)c1)c1c(N)n(Cc2ccccc2)c(=O)[nH]c1=O | / | 16.4µM* | / | 18.4µM* | ? | /
O=c1c2cn[nH]c2nc(SCc2ccccc2F)n1-c1ccc(Br)cc1 | ? | ? | 2.8% | ? | -9.5% | ?
COc1ccc(-c2noc(CSc3nnc(-c4ccncc4)n3-c3ccc(C)cc3)n2)cc1 | / | ? | / | ? | 1.9% | /
Cc1nc(C)c(C(=O)N2CCCN(C(=O)C3CC3)C(c3ccccc3)CC(=O)NCC2)s1 (stereo not drawn) | / | / | / | / | 84.8% | /
Cc1oc(-c2ccccc2)nc1CC(=O)NCC(C)(C)N1CCOCC1 | / | / | / | / | -11.4% | /
CN1C(=O)CC[C@]2(C(=O)NCc3cccs3)CCCC[C@@H]12 | / | / | / | / | 20.4% | /
CCCc1cc(-c2n[nH]c(C)c2-c2ccc(C(=O)OCC)o2)c(O)cc1O | ? | ? | 1.2% | ? | ? | ?
Fc1ccccc1-c1noc(-c2nc(Cc3ccccc3)no2)n1 | / | / | / | / | 48.5% | /
Cc1cc(C(=O)OCC(=O)NCC(F)(F)F)c2ccccc2n1 | / | / | / | / | -1.1% | /
COc1ccc(CCCNC(=O)C2CCC(=O)N(CC3CCCCC3)C2)cc1 (stereo not drawn) | 19.7% | 16.4µM* | -9.6% | 18.4µM* | 97.1% | 20.1%
CCOC(=O)/C(C#N)=C/c1cc2ccc(C)cc2nc1Cl | ? | 4.11µM* | -9.7% | 2.91µM* | -25.9% | 6.2%
Cc1ccc2[nH]cc(C(C(=O)O)N3CCN(c4cccc(Cl)c4)CC3)c2c1 (stereo not drawn) | / | / | / | / | 1.6% | /
Nc1nc(-c2ccccc2)cs1 | ? | -13.8% | 6.1% | 0.8% | -14.3% | 8.2%
c1ccc(CCc2cn(C[C@H]3CC[C@@H]([C@@H]4CC[C@H](Cn5cc(CCc6ccccc6)nn5)O4)O3)nn2)cc1 | ? | ? | 3.3% | 14.6µM* | 4.5% | 22.8%
S=c1[nH]nc(-c2ccco2)n1-c1ccc(Br)cc1 | / | 10.1% | / | -2.5% | ? | /
CC(C)c1nn2c(=O)cc(COC(=O)c3ccccc3NC(=O)c3cccc(Cl)c3)nc2s1 | / | 16.4µM* | / | 18.4µM* | ? | /
SMILES | ELG1 DNA repair | TDP1 cell CPT | VP16 counter | TDP1 cell noCPT | ALOX12 inh | RORg inh
COc1ccc(-c2ccc(SCC(=O)N3c4ccccc4CC3C)nn2)cc1OC (stereo not drawn) | 16.4µM* | ? | -5.1% | ? | 12.7% | ?
COc1ccc(CN(C)C(=O)C2CSC3(C)CCC(=O)N23)cc1 (stereo not drawn) | 14.8% | -21.1% | / | -17.4% | 18.0% | /
O=c1c(=O)n(-c2ccc(F)c(F)c2)ccn1Cc1c(F)cccc1Cl | / | / | / | / | -2.7% | /
Cc1c(F)cccc1NC(=O)N1CCCC(c2noc(COc3ccccc3F)n2)C1 (stereo not drawn) | / | / | / | / | 10.9% | /
Cc1ccc(C(=O)N2C[C@@H](Oc3cccnc3)C[C@H]2C(=O)N2CCOCC2)cn1 | / | / | / | / | 31.4% | /
Cc1ccc2c(c1)C(=O)C(=O)N2CC1COc2ccccc2O1 (stereo not drawn) | 7.9% | 2.31µM* | 11.9% | 2.31µM* | -8.4% | ?
CCOC(=O)C(C)Sc1ncc(-c2ccc(Cl)cc2)cn1 (stereo not drawn) | 3.0% | 4.61µM* | 9.1% | -12.3% | -6.6% | -0.5%
COc1ccc(CNC(=O)c2cc(C(C)C)nc3onc(C)c23)cc1OC | / | / | / | / | -9.8% | /
CN(CC(=O)NC1CCCCNC1=O)Cc1ccc(Br)cc1 (stereo not drawn) | / | / | / | / | 59.3% | /
Clc1ccc(-c2cnc([C@@H]3COCCN3Cc3cnc4ccccc4c3)[nH]2)s1 | / | / | / | / | 7.8%[176 µM] | /
COc1cc(C(C)NS(C)(=O)=O)ccc1OCCC(C)C (stereo not drawn) | / | / | / | / | -2.4% | /
COc1ccc(/C=C2/SC(=S)N(n3c(C)ccc3C)C2=O)cc1 | 1.4% | ? | -6.4% | 14.6µM* | -12.4% | -6.3%
Cc1nnc(-c2cccc(C(F)(F)F)c2)nc1N1CCOCC1 | -6.7% | 4.6% | 9.3%[10 µM] | 14.6µM* | -19.2% | 36.4%
COc1cc2c(cc1OC)C(C)N(C(=O)c1cc3c(=O)oc4ccc(C)cc4c3s1)CC2 (stereo not drawn) | ? | 13µM* | -21.5% | 14.6µM* | i | 10µM*
COC(=O)CN1C(=O)C(O)(CC(=O)c2cccc(Br)c2)c2ccccc21 (stereo not drawn) | 14.5% | 29.1µM* | ? | ? | 3.0% | 3.3%
CCCCN(C)c1ccc(-c2n[nH]c(=O)c3ccccc23)cc1[N+](=O)[O-] | / | / | / | / | -1.2% | /
COc1ccccc1-c1noc(CCC(=O)Nc2cccc(C)c2)n1 | -1.3% | ? | 2.6% | ? | ? | 38.5%
COC(=O)c1ccc2[nH]c3cccc(/C(=C/c4ccccc4)c4ccccc4)c3c2c1 | 14.9% | ? | ? | ? | -28.1% | ?
COc1ccc(C2C=C(C)Nc3ncnn32)cc1 (stereo not drawn) | / | -2.0% | / | 18.4% | 0.0% | /
CCC(=O)c1ccc(N2CCN(C(=O)c3ccccc3)CC2)c(F)c1 | -5.9% | 18.4µM* | ? | 7.31µM* | -4.1% | -34.5%
